ChEMBL document CHEMBL4513216, “Probing the Open Global Health Chemical Diversity Library for Multistage-Active Starting Points for Next-Generation Antimalarials” (ACS Infect Dis, 2020)
Hit rate of the full screen: of about 69,000 compounds, about 8,600 (12%) showed an effect of 50% or more. The sample holds strong results, similar compounds and a random draw of the others, so the mix is not that of the screen.

System: Plasmodium berghei
Assay: Screen against P. berghei liver stage (PbLuc), transformed with Luciferase, at 10uM
Assay type: functional, HepG2
Conditions: tested at 10 uM

SMILES	INHIBITION [%]
COc1ccccc1CCNC(=O)N(C)C(C)CS(C)(=O)=O (stereo not drawn)	38.7
CCOC(=O)CCC(=O)N1CCC(Oc2ccc(C(F)(F)F)cn2)CC1	32.4
Cc1cc(NC(=O)Cc2ccc3c(c2)OCO3)n(C)n1	13.2
CC(C)CCc1cc(C(=O)O)nc2[nH]c(=O)[nH]c(=O)c12	2.29
Cc1cccc(-c2nccnc2C2CCN(C)CC2)c1C	54.5
Cc1nccc(CNC(=O)CCc2c(C)nc3cc(O)nn3c2C)n1	-9.19
CO[C@@H]1CCN(c2ncc(F)cn2)[C@H]1Cc1cnn(C)c1	28.4
COCc1nn(C(C)C)c2c1CCN(Cc1ccc(C)s1)C2	-6.53
c1cncc(-c2noc(CN3CCCC3Cn3cccn3)n2)c1 (stereo not drawn)	-9.37
CCN1CCCCC1C(=O)Nc1cccc(-c2nnc[nH]2)c1 (stereo not drawn)	19.7
CCS(=O)(=O)N1CCC(Nc2c(Cl)cccc2C#N)CC1	29.4
F[C@@H]1CN(CC2CC2)C[C@@H]1OCc1nc2ccccc2o1	-3.5
CNc1ncc(CN2CCCC2c2[nH]ncc2C(=O)N(C)C)cn1 (stereo not drawn)	20.2
COc1cccc(OC)c1CC(=O)NC(C#N)c1ccsc1 (stereo not drawn)	0.0944
NC(=O)[C@@H]1Cc2ccccc2CN1S(=O)(=O)N1CCCCC1	51
CN(CCOc1cccc(CNC(=O)C2CC2)c1)C1CCOCC1	29.2
Cc1nn2c(N3CCC(C(N)=O)CC3)cc(-c3ccccc3)nc2c1C	61.3
CN(C)Cc1ccc(C(=O)N2CCCC(n3cccn3)C2)cc1 (stereo not drawn)	61.9
Cc1occc1C(=O)NCC(=O)NCCOc1ccc2c(c1)CCC2	42.3
CC(C)CC(CNC(=O)NCc1cc[nH]n1)N1CCOCC1 (stereo not drawn)	52
CN(Cc1cnn(C)c1)C(=O)c1cc(C(F)(F)F)n(C)n1	36.6
Cc1noc(C)c1CN1CCC2(CC1)C(c1ccccc1)CC(=O)N2C (stereo not drawn)	42.1
CNC(=O)NC(=O)C(C)N1CCN(c2ccc(C#N)cc2F)CC1 (stereo not drawn)	11.8

SMILES	INHIBITION [%]
OCCN1CCC(c2csc(Nc3cnccn3)n2)CC1	0.825
CCN(CCO)C[C@@H]1CN(C(=O)c2sc3ccccc3c2C)C[C@@H]1CO	47.6
Cc1cc(Cc2ccc(F)cc2)cc(C2CCCNC2)n1 (stereo not drawn)	32.3
CS(=O)(=O)Cc1cc(Cl)c2c(c1)OCCCO2	50.1
FC1(F)CCN(Cc2cccnc2)CC12CCN(c1ccccn1)C2 (stereo not drawn)	68.2
Cc1cccc(COc2ccc(C(C)NS(N)(=O)=O)cc2)c1 (stereo not drawn)	9.16
CC(C)C(=O)N1CC[C@H]2N(C)CC[C@@]2(C(=O)N2CCOCC2)CC1	14.9
CCNc1cc2c(nn1)CCN(C(=O)c1cc3ccccc3o1)C2	17.4
Cc1ncsc1-c1ccn(CC(=O)Nc2cnn(C)n2)n1	85.7
CCNC(=O)C1(Cc2cc(-c3ccccc3)no2)CCCN(C(C)C)C1 (stereo not drawn)	4.41
c1n[nH]cc1CCCN1CCC(OC2CCCCC2)CC1	11.8
COC(=O)c1cc(C(=O)N2CCCC(C)C2)n(-c2ccccc2)n1 (stereo not drawn)	8.5
O=C(CC1CC1)N1C[C@@H]2CN(c3ccccc3)C(=O)[C@@H]2C1	-15.9
CCc1noc(CN(CC)Cc2cc3ccc(C)cc3[nH]c2=O)n1	9.56
O=C(NCCOc1ccc(C(F)(F)F)cn1)c1ccoc1	57.5
COc1ccc(-n2ccc(C(=O)NCCN3CCCC(C)C3)n2)cc1 (stereo not drawn)	62.1
CCC1c2ccsc2CCN1C(=O)NCc1cc(C)on1 (stereo not drawn)	11.915
CO[C@H]1CN(S(=O)(=O)c2ccc(C)cc2)C[C@@]12CCCO2	16.5
Cc1cccc(N2CCOCC3(C2)CN(c2ccccc2)C(=O)CO3)n1 (stereo not drawn)	59.3
O=C(NC1CC1)N1CC[C@H]2[C@H]1CCN2c1nncs1	-19.8
O=C(O)c1cc(S(=O)(=O)N2CCOc3ccccc32)ccc1Br	2.7
Cn1cc(CC(=O)N2CCCC(c3ccn[nH]3)C2)cn1 (stereo not drawn)	5.11
Cc1ccccc1CC(=O)N(C)CC1(O)CCCN(c2ccccn2)C1 (stereo not drawn)	-10.5

SMILES	INHIBITION [%]
O=C(CN(Cc1ccccc1)CC1CCOCC1)Nc1nccs1	-1.53
CN(Cc1cccnc1)c1nc(-c2ccccn2)nc2c1CCNCC2	-10.8
N#Cc1cc(F)ccc1Cn1cnc(C2CCC2)cc1=O	26.6
CC(=O)N(Cc1ncc(C(C)C)o1)C1CCN(CCC#N)C1 (stereo not drawn)	-6.865
CC(C)CNC(=O)COc1cccc[n+]1[O-]	-12.1
COc1cccc(CNc2cnn(C)c(=O)c2Cl)c1	49.6
O=C(c1ccc(-n2cccn2)nc1)N1CCC(c2ccn[nH]2)C1 (stereo not drawn)	23
COCCC(=O)N1CCC(c2cc3ncc(C)nc3[nH]2)CC1	15.9
CCOCCCC(=O)NCc1ccc(N2CCCCC2)cc1	42.7
COC(=O)C(NC(=O)c1cc(C)ccc1C)c1cccnc1 (stereo not drawn)	32.2
CN1CCCC1CNC(=O)CCCOc1cccc(F)c1 (stereo not drawn)	11.5975
CC(C)NC(=O)Nc1ncc(-c2cccnc2)s1	-42.9
Cc1nc(-c2cncnc2C2CCCNC2)no1 (stereo not drawn)	-3.45
CC(CCc1ccccc1F)C(=O)NS(C)(=O)=O (stereo not drawn)	12.9
Cc1cnn(C2CCCN(C(=O)c3cccc(Cn4ccnc4)c3)C2)c1 (stereo not drawn)	42.9
CCCOC(=O)N1CCC(c2nnc(Cn3cccn3)n2C2CC2)CC1	-35.9
O=C1CC[C@H]2[C@H](CCN2C(=O)C2CCCO2)N1Cc1cccnc1 (stereo partly drawn)	5.96
CSc1ccc(C(=O)N2C[C@@H]3CC[C@H]2CN(Cc2cccnc2)C3)cc1	-5.19
CN(C(=O)OC(C)(C)C)C1CCN(C(=O)c2ccc(Cl)o2)C1 (stereo not drawn)	-12.3
CCc1cc(C(=O)N2CC[C@@H](c3ccc4c(c3)OCO4)[C@H](O)C2)[nH]n1	-5.22
CSCCC(=O)N1CCN(CC(C)O)CC1 (stereo not drawn)	68.2
Cc1nc(C(=O)N2CCN(c3ccc(Cl)c(Cl)c3)CC2)cs1	90.3
COCCCNS(=O)(=O)c1cccc(CSC)c1	-15.7

SMILES	INHIBITION [%]
CCc1cnc2c(c1Nc1ccccc1OC)c(=O)n(C)c(=O)n2C	15.4
CN1CCN(c2ccc(F)cc2NC(=O)NCC[S+](C)[O-])CC1 (stereo not drawn)	-33
CN1CCN(c2nc(O)c3c(-c4ccccn4)ccnc3n2)CC1	-33.2
CC(=O)N1CCC2(CC1)CN(C(C)C)c1ccc(F)cc12	12.2
Cc1ccsc1-c1nccn1C1CC(=O)N(C(C)C)C1 (stereo not drawn)	35.8
O=C1NCCN(C(=O)CCN2CCCO2)C1c1cccc(F)c1 (stereo not drawn)	5.15
CC(C)Cn1cc2nc(N3CCC(O)CC3)[nH]cc-2c1=O	66.5
CC(NCc1ccc(OCC(N)=O)cc1)c1ccc(Cl)cc1 (stereo not drawn)	43.3
COc1cccc2c1CCCCN2C(=O)c1oc(C)nc1C	53.7
O=C(NCc1cc(-c2ccccc2)no1)NCC1CCCO1 (stereo not drawn)	1.06
Cc1cccc(=O)n1CCC(=O)N(C)Cc1cccc2ncccc12	33.1
O=C1NC2(CCN(CCc3ccccc3)CC2)CC1c1ccccc1 (stereo not drawn)	52.6
Cc1cc(C(=O)N2CCN(c3nc4c(C(C)C)cccc4s3)CC2)on1	92.1
CCS(=O)(=O)CC(=O)NCC1(c2c(F)cccc2F)CCCC1	57.4
Cc1[nH]ncc1C(=O)N1CCCN(Cc2nccn2C(C)C)CC1	53.65
Cc1ccccc1N1CCN(c2cc(N(C)C)ncn2)C(C)C1 (stereo not drawn)	67.4
Cc1nn(C)cc1C(=O)N1CCCC(c2nccn2CC2CCC2)C1 (stereo not drawn)	14.1
O=C(c1ccno1)N1C[C@@H](F)[C@@H](OCc2nc3ccccc3o2)C1	56.3
CN1CCC(N(CCc2ccccc2)C(=O)c2ccc(C#N)cc2)CC1	53.1
Cc1n[nH]c(C)c1CCC(=O)NCC1CCCN(C2CCCC2)C1 (stereo not drawn)	38.6
Cn1cc(-c2nc(C(=O)N3CCCC3Cn3cccn3)cs2)cn1 (stereo not drawn)	40.2
CCCNc1ncc(CN2C[C@@H]3CC[C@H]2CN(C2CCOCC2)C3)cn1	1.98
CSc1ncccc1C(=O)N1C[C@@H]2CC[C@H]1CN(c1ncccn1)C2	15.1

SMILES	INHIBITION [%]
O=C1CCCN1Cc1nnc2n1CCN(Cc1ccccn1)CC2	-30.7
COCCN1CCc2ncnc(-c3ccccc3)c2CC1	8.66
Cn1c(=O)[nH]c(=O)c2c1nc1n2CC(c2ccc(Cl)cc2)O1 (stereo not drawn)	7.92
C/C=C(\C)CN1C[C@@H](NC(=O)c2ccc(F)c(F)c2)C[C@H]1C(=O)NCC	52
Cc1ccc(-c2nc(CN3CCCC(Cn4cncn4)C3)cs2)o1 (stereo not drawn)	-7.35
COc1cc(OC)cc(-c2cc(N)on2)c1	12.8
Cc1cccc(N2CCOCC3(C2)CN(c2cccnc2)C(=O)CO3)n1 (stereo not drawn)	41.4
CSC1=Nc2c(cnn2-c2ccc(C)cc2)C2=NCCCN12	69.8
Cc1c(OCC(=O)NCc2ccccc2Cl)c(=O)ccn1C	39.6
CCn1cc(S(=O)(=O)Nc2nc3c(s2)CC(C)CC3)cn1 (stereo not drawn)	11.7
CC(C)CCN1C[C@@H]2C[C@H](C(=O)NCc3ccccc3)[C@H](C1)O2	11.6
CC(C)n1c(C2CCCN(Cc3ccnn3C)C2)nc2ccccc21 (stereo not drawn)	23.9
Cc1cc(C(=O)NC2=NCCS2)c(C)n1-c1ccccn1	42.1
CN(Cc1cccc(F)c1)C(=O)CN1CCCCC1Cn1cncn1 (stereo not drawn)	13.5
Nc1cc2c(nn1)CCN(C(=O)Cc1ccc3c(c1)CCO3)C2	5.42
Cn1cc(CN2CCCC23CCN(C(=O)c2ccccn2)CC3)cn1	-17.1
O=C(c1cccc(S(=O)(=O)NC[C@@H]2C[C@H](F)CN2)c1)N1CCCCC1	46.1
CN1C(=O)C(c2ccccc2)CC12CCN(CCO)CC2 (stereo not drawn)	-9.26
COc1cccc(-c2ncc(CN3CC[C@@H]4CC[C@H](C3)N4)s2)c1	46.1
Cc1ccoc1CNCc1nnc2n1CCCC2C(F)(F)F (stereo not drawn)	47.4
CNC(=O)CCc1cc(C2CCCCN2C(C)C)nc(C)n1 (stereo not drawn)	15.1
